Compounds without any hit were thinned out: in the full panel of roughly 83,000, 20% have a hit.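 Treatment: one concentration, 48 hours, 96-well format. Scoring: percent growth, with anything below 10 considered active.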 Activity calls are given as the source filed them.
How the values were obtained:
Assay in all cases: NCI-60 one-dose screen, 48 h (100 = growth as untreated, 0 = no growth, -100 = all killed)
Conditions in all cases: 10 µM unless noted
HCT-15 colon = system: HCT-15 colon
HT29 colon = system: HT29 colon
SNB-75 CNS = system: SNB-75 CNS
SNB-19 CNS = system: SNB-19 CNS
U251 CNS = system: U251 CNS
PC-3 prostate = system: PC-3 prostate
SK-MEL-5 melanoma = system: SK-MEL-5 melanoma
UACC-62 melanoma = system: UACC-62 melanoma
LOX IMVI melanoma = system: LOX IMVI melanoma
SK-MEL-28 melanoma = system: SK-MEL-28 melanoma
SK-MEL-2 melanoma = system: SK-MEL-2 melanoma
EKVX NSCLC = system: EKVX NSCLC
SN12C renal = system: SN12C renal
UO-31 renal = system: UO-31 renal
TK-10 renal = system: TK-10 renal
ACHN renal = system: ACHN renal
CAKI-1 renal = system: CAKI-1 renal
A498 renal = system: A498 renal
CCRF-CEM leukemia = system: CCRF-CEM leukemia
MOLT-4 leukemia = system: MOLT-4 leukemia

Measured: growth

O=C1CCCCN1CCCCC#Cc1cccc(C#Cc2cccnc2)c1
active: CCRF-CEM leukemia -23% | MOLT-4 leukemia -49.9%
inactive: HCT-15 colon 44.7% | HT29 colon 86.5% | SNB-75 CNS 79.5% | SNB-19 CNS 78.3% | U251 CNS 72.4% | PC-3 prostate 61.5% | SK-MEL-5 melanoma 62.6% | UACC-62 melanoma 36.3% | LOX IMVI melanoma 95.8% | SK-MEL-28 melanoma 107% | SK-MEL-2 melanoma 96.4% | EKVX NSCLC 93.9% | SN12C renal 90.3% | UO-31 renal 59.1% | TK-10 renal 229% | ACHN renal 101% | CAKI-1 renal 84.4% | A498 renal 84.3%

O=C(NNC(=S)Nc1ccccc1)c1ccncc1
inactive: HCT-15 colon 101% | HT29 colon 99.6% | SNB-75 CNS 102% | SNB-19 CNS 110% | U251 CNS 105% | PC-3 prostate 90.1% | SK-MEL-5 melanoma 109% | UACC-62 melanoma 109% | LOX IMVI melanoma 101% | SK-MEL-28 melanoma 115% | SK-MEL-2 melanoma 94.3% | EKVX NSCLC 117% | SN12C renal 109% | UO-31 renal 84% | TK-10 renal 102% | ACHN renal 103% | CAKI-1 renal 133% | A498 renal 124% | CCRF-CEM leukemia 93.7% | MOLT-4 leukemia 104%

COc1ccc(CN2CCc3c(Cl)nc(N)nc3C2=O)c(OC)c1
active: HCT-15 colon -36.7% [100 µM] | HT29 colon -4.88% [100 µM] | SNB-75 CNS 4.5% [100 µM] | U251 CNS 4.76% [100 µM] | SK-MEL-5 melanoma -55.7% [100 µM] | UACC-62 melanoma -24.5% [100 µM] | LOX IMVI melanoma -29.7% [100 µM] | SK-MEL-28 melanoma -56.1% [100 µM] | SK-MEL-2 melanoma -30.2% [100 µM] | EKVX NSCLC 5.84% [100 µM] | CCRF-CEM leukemia 3.61% [100 µM]
inactive: SNB-19 CNS 33.9% [100 µM] | PC-3 prostate 12% [100 µM] | SN12C renal 17.2% [100 µM] | UO-31 renal 27.9% [100 µM] | TK-10 renal 22.2% [100 µM] | ACHN renal 32.3% [100 µM] | CAKI-1 renal 23.4% [100 µM] | A498 renal 35.7% [100 µM] | MOLT-4 leukemia 13% [100 µM]

C/C=C(\C)C(=O)N[C@H]1CC[C@]2(C)C3CC[C@@]4(C)C(CC[C@@H]4C(C)N(C)C)C3CCC2[C@H]1OC(C)=O (stereo not given in full)
inactive: MOLT-4 leukemia 11.2%
active: HCT-15 colon -78.4% | HT29 colon -68.4% | SNB-75 CNS -50% | SNB-19 CNS -58.7% | U251 CNS -66.1% | PC-3 prostate 0.354% | SK-MEL-5 melanoma -100% | UACC-62 melanoma -51.7% | LOX IMVI melanoma -78.8% | SK-MEL-28 melanoma -97.5% | SK-MEL-2 melanoma -32.7% | EKVX NSCLC -11.3% | SN12C renal -3.57% | UO-31 renal -4.52% | TK-10 renal -48.3% | ACHN renal -65.1% | CAKI-1 renal -43.3% | A498 renal -32.9% | CCRF-CEM leukemia 1.62%

C=C1C(=O)O[C@H]2[C@H]1CC/C(COC(=O)NCCCCNC(=O)OC/C1=C/CC[C@@]3(C)O[C@H]3[C@H]3OC(=O)C(=C)[C@@H]3CC1)=C\CC[C@@]1(C)O[C@@H]21
inactive: HCT-15 colon 81.6% | SNB-75 CNS 49.5% | SNB-19 CNS 90.9% | U251 CNS 73.6% | PC-3 prostate 67.7% | SK-MEL-5 melanoma 76.8% | SK-MEL-2 melanoma 36.4% | EKVX NSCLC 89% | SN12C renal 19.6% | UO-31 renal 79.8% | TK-10 renal 20.1% | ACHN renal 57.5% | CAKI-1 renal 76.8% | A498 renal 95.1%
active: HT29 colon 5.38% | UACC-62 melanoma -20.8% | LOX IMVI melanoma -22.5% | SK-MEL-28 melanoma -10.1% | CCRF-CEM leukemia -33.6% | MOLT-4 leukemia -14.8%

O=C1OCC2=C1C(c1cccc(C(F)(F)F)c1)c1cc3c(cc1N2CCO)OCCO3 (stereo not given)
active: HT29 colon 3.94% | CCRF-CEM leukemia 9.36%
inactive: HCT-15 colon 14.1% | SNB-75 CNS 42.4% | SNB-19 CNS 23.4% | U251 CNS 14.7% | PC-3 prostate 26.2% | SK-MEL-5 melanoma 22.9% | UACC-62 melanoma 39.9% | LOX IMVI melanoma 37.4% | SK-MEL-28 melanoma 50% | SK-MEL-2 melanoma 26.1% | EKVX NSCLC 49.1% | SN12C renal 46% | UO-31 renal 47.4% | TK-10 renal 54.4% | ACHN renal 33.7% | CAKI-1 renal 30.5% | A498 renal 16% | MOLT-4 leukemia 16.8%

O=C1N=c2ccccc2=C1c1sc(=S)n(C2CC(=O)N(c3ccc(Cl)cc3)C2=O)c1O (stereo not given)
inactive: HCT-15 colon 93.7% | HT29 colon 114% | SNB-75 CNS 86.1% | SNB-19 CNS 102% | U251 CNS 104% | PC-3 prostate 86.6% | SK-MEL-5 melanoma 102% | UACC-62 melanoma 95.9% | LOX IMVI melanoma 89.5% | SK-MEL-28 melanoma 109% | SK-MEL-2 melanoma 102% | EKVX NSCLC 101% | SN12C renal 94.9% | UO-31 renal 68.5% | TK-10 renal 129% | ACHN renal 93.9% | CAKI-1 renal 87.6% | A498 renal 114% | CCRF-CEM leukemia 83.8% | MOLT-4 leukemia 97.7%

CCN(C(=O)N1CCN(c2cc3c(cc2F)c(=O)c(C(=O)O)cn3C2CC2)CC1)c1nc(-c2ccccc2)cs1
inactive: HT29 colon 10.9% | SNB-75 CNS 31.3% | SNB-19 CNS 22.5% | U251 CNS 20.7% | PC-3 prostate 11.5% | SK-MEL-5 melanoma 11.7% | UACC-62 melanoma 13.1% | SK-MEL-28 melanoma 41.8% | SK-MEL-2 melanoma 45.9% | EKVX NSCLC 31% | TK-10 renal 40.9% | CAKI-1 renal 29.4% | CCRF-CEM leukemia 18.1% | MOLT-4 leukemia 14.7%
active: HCT-15 colon 9.62% | LOX IMVI melanoma -11.1% | SN12C renal 5.8% | UO-31 renal 1.81% | ACHN renal 8.64% | A498 renal 5.67%

Nc1nc(Nc2cccnc2)sc1C(=O)c1ccccc1F
active: UO-31 renal 9.16% | ACHN renal 9.23% | CAKI-1 renal -3.89% | CCRF-CEM leukemia 4.65%
inactive: HCT-15 colon 27.7% | HT29 colon 35.9% | SNB-75 CNS 30.3% | SNB-19 CNS 43.1% | U251 CNS 42% | PC-3 prostate 43.2% | SK-MEL-5 melanoma 30.1% | UACC-62 melanoma 42.4% | LOX IMVI melanoma 29.8% | SK-MEL-28 melanoma 65.9% | SK-MEL-2 melanoma 48.5% | EKVX NSCLC 50.7% | SN12C renal 36.8% | TK-10 renal 54.6% | A498 renal 26.4% | MOLT-4 leukemia 26.8%

COc1cccc(C2C(C#N)=C(N)Oc3cc(OCCCCCC[P+](c4ccccc4)(c4ccccc4)c4ccccc4)ccc32)c1 (stereo not given)
inactive: HCT-15 colon 62% | UO-31 renal 39.2% | ACHN renal 18%
active: HT29 colon -17.6% | SNB-75 CNS -71.3% | SNB-19 CNS -65.8% | U251 CNS -79.4% | PC-3 prostate -13.1% | SK-MEL-5 melanoma -97.5% | UACC-62 melanoma -66.8% | LOX IMVI melanoma -93.8% | SK-MEL-28 melanoma -77.1% | SK-MEL-2 melanoma -59.2% | EKVX NSCLC -0.839% | SN12C renal -31.4% | TK-10 renal -16.5% | CAKI-1 renal -8.91% | A498 renal -30% | CCRF-CEM leukemia 1.92% | MOLT-4 leukemia -15.8%

CCOC(=O)C(=Cc1ccc(C#N)cc1)C(=O)OCC
inactive: SNB-75 CNS 42.9% | SNB-19 CNS 65.2% | U251 CNS 50.3% | PC-3 prostate 33.3% | SK-MEL-5 melanoma 59.6% | UACC-62 melanoma 10.6% | SK-MEL-2 melanoma 42.9% | EKVX NSCLC 77.2% | SN12C renal 45.9% | CAKI-1 renal 48.6% | A498 renal 82.3% | MOLT-4 leukemia 10.6%
active: HCT-15 colon -21% | HT29 colon -39.7% | LOX IMVI melanoma -54.9% | SK-MEL-28 melanoma -17.7% | UO-31 renal -33.9% | TK-10 renal -1.52% | ACHN renal -64.7% | CCRF-CEM leukemia 2.95%

C[C@]12CCc3c(ccc4cc(O)ccc34)[C@@H]1C[C@H](O)[C@@H]2O
inactive: HCT-15 colon 108% | HT29 colon 102% | SNB-75 CNS 116% | SNB-19 CNS 95% | U251 CNS 101% | PC-3 prostate 78.5% | SK-MEL-5 melanoma 102% | UACC-62 melanoma 88.6% | LOX IMVI melanoma 93.3% | SK-MEL-28 melanoma 110% | SK-MEL-2 melanoma 125% | EKVX NSCLC 74.7% | SN12C renal 93% | UO-31 renal 85.3% | TK-10 renal 110% | ACHN renal 98% | CAKI-1 renal 77.5% | A498 renal 73% | CCRF-CEM leukemia 84.7% | MOLT-4 leukemia 102%

O=S(=O)(Nc1cc(Sc2cccc3cccnc23)c(O)c2ccccc12)c1ccc(F)cc1
active: HCT-15 colon -42.9% | HT29 colon -40.9% | U251 CNS 5.35% | SK-MEL-5 melanoma -40.2% | UACC-62 melanoma -26.9% | LOX IMVI melanoma -60.7% | SK-MEL-28 melanoma -16.2% | SK-MEL-2 melanoma 1.64% | SN12C renal -15% | UO-31 renal -11.2% | ACHN renal 0.351% | CCRF-CEM leukemia 5.42% | MOLT-4 leukemia -18.4%
inactive: SNB-75 CNS 63.8% | SNB-19 CNS 42.1% | PC-3 prostate 17% | EKVX NSCLC 37.1% | TK-10 renal 17.1% | CAKI-1 renal 11.9% | A498 renal 70.4%

O=C1OCC2=C1C(c1cccc(C(F)(F)F)c1)c1cc3c(cc1N2CCO)CCC3 (stereo not given)
inactive: SNB-75 CNS 46% | SNB-19 CNS 23% | U251 CNS 12.4% | PC-3 prostate 21.7% | UACC-62 melanoma 41.7% | LOX IMVI melanoma 16.5% | SK-MEL-28 melanoma 52.8% | EKVX NSCLC 40.7% | SN12C renal 24.9% | UO-31 renal 35.5% | TK-10 renal 53.9% | ACHN renal 23.4% | CAKI-1 renal 26.9%
active: HCT-15 colon 6.24% | HT29 colon 1.24% | SK-MEL-5 melanoma 0.201% | SK-MEL-2 melanoma 9.34% | A498 renal 1.23% | CCRF-CEM leukemia 6.63% | MOLT-4 leukemia 7.83%

Source: PubChem BioAssay (NCI)
